Screening results deposited in PubChem BioAssay by National Center for Advancing Translational Sciences (NCATS).
TDP-43 rescue: rescues yeast from TDP-43 toxicity. yeast TDP-43 toxicity rescue, BacTiter-Glo growth, 24 h. Potency, µM (doses to about 46.1 µM), hits mostly activators. hit rate 0.45% among 45,000. AID 1347073; active means well fitted activation curve with a large enough effect; further: 0% is about no effect; nearly all actives have a fitted effect of over 55% in size
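TDP-43-expressing yeast, pregrown in raffinose, seeded at OD600 0.02 in galactose medium with compound for 24 hr at 30 deg C. Growth read by BacTiter-Glo luminescence, so rescue of toxicity appears as activation.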
* hit, by the source's call; i = inactive. This excerpt belongs to a sample that is enriched for hits. Potency means the concentration at half of the fitted maximal effect.

SMILES | TDP-43 rescue
COc1ccc(S(=O)(=O)N(C)CC(=O)NCc2ccccn2)cc1 | i
CCOC(=O)COc1ccccc1/C=N/O | i
CC1CCCCC1NC(=S)NC(=O)c1ccccc1Br (stereo not given) | i
COc1ccc(Cc2nc3c4cnn(-c5ccccc5F)c4ncn3n2)cc1 | i
CCNC(=O)COC(=O)c1cccc(Br)c1 | i
COc1ccc(Cc2nc3c4cnn(-c5cccc(F)c5)c4ncn3n2)cc1 | i
COc1ccc(CNC(=O)c2ccc(-c3ccc(F)c(F)c3)c3ccoc23)cc1OC | i
Cc1cccc(C)c1NC(=O)Cn1nnc(S(=O)(=O)c2ccccc2)c1N | i
O=S(=O)(c1cccc(-c2nnc(SCc3ccc(Cl)cc3)o2)c1)N1CCCCC1 | i
CCOC(=O)c1ccc(N2C(=O)CC(N3CCN(Cc4ccccc4)CC3)C2=O)cc1 (stereo not given) | i
COc1ccccc1Oc1ccnc2cc(Cl)ccc12 | i
CCN(Cc1ccccc1)C(=O)COC(=O)[C@@H]1CCCN1C(=O)c1cccs1 | i
CC1CN(C(=O)CS(=O)(=O)Cc2ccccc2)CC(C)O1 (stereo not given) | i
CC(=O)NC(Cc1cccc(C)c1)C(=O)NC1CCN(S(=O)(=O)c2ccccc2)CC1 (stereo not given) | i
CC(=O)c1cccc(-c2ccnc3c2CC(C(=O)Nc2cccc(OC(F)(F)F)c2)O3)c1 (stereo not given) | 22µM*
COc1ccc(-n2nc([N+](=O)[O-])c(=NCCc3cccc(C)c3)n2O)cc1 | 13µM*
CC(C)C(N)c1csc(NC(=O)Nc2cccc(Cl)c2)n1 (stereo not given) | i
CCc1ccc(NC(=O)CN2C(=O)C(c3ccc(F)cc3)=NC2(C)C)cc1 | i
CC(C)(C)c1ccc(OCC(=O)NNC(=S)NC(=O)c2ccccc2[N+](=O)[O-])c(Br)c1 | 11µM*
Cc1nc2c(OCc3ccc(Cl)cc3)cccn2c1N(C)C(=O)CCC1CCCC1 | i
Cc1ccc(SCC(=O)NNC(=O)CNC(=O)c2ccc(Br)cc2)cc1 | i
Cc1ccc(Cl)cc1NC(=O)N1CCc2cc(S(=O)(=O)N3CCC(C)CC3)ccc21 | i
O=C(/C=C/c1cccc(Cl)c1Cl)OCC(=O)N1CCOCC1 | i
O=C(NC1CCCCCC1)C(Cc1ccccc1)n1cccc1 (stereo not given) | i
O=C(NCc1cccc(Cl)c1)c1ccc(-c2cccnc2)c2ccoc12 | 14µM*
SMILES | TDP-43 rescue
O=C(NCc1ccccc1Cl)[C@@H]1CCCN1S(=O)(=O)c1ccc(Cl)cc1 | i
CCCS(=O)(=O)c1nc(S(=O)(=O)c2ccc(C)cc2)c(NCc2ccccc2Cl)s1 | i
CC(=O)c1c(C)[nH]c(C(=O)COC(=O)c2ccc(C)s2)c1C | i
CC1CCCN(C(=O)COc2ccc(-c3ccccc3)cc2)C1 (stereo not given) | 11µM*
CCN(CC)S(=O)(=O)c1ccc(NC(=O)CSc2ncnc3ccccc23)cc1 | 22µM*
Cc1ccc(C(=O)NNC2CC(=O)N(c3ccc4c(c3)OCCO4)C2=O)cc1 (stereo not given) | i
COc1ccccc1/C=N/NC(=O)c1c(-c2ccccc2)noc1C | i
CC(C)c1ccc(NC(=O)Nc2nc(C(N)COCc3ccccc3)cs2)cc1 (stereo not given) | i
COc1cccc(/C=N/NC(=O)c2nc(-c3ccccc3)cc(-c3ccccc3)n2)c1O | 13µM*
CN(C)c1ccc(C(=O)c2ccccc2C(=O)O)cc1[N+](=O)[O-] | i
COc1ccc(NC(=O)c2ccc3c(c2)C(=O)N(CC2CCCO2)C3=O)c(OC)c1 (stereo not given) | i
CN1CCN(S(=O)(=O)c2ccc(Sc3nnnn3-c3ccccc3)c([N+](=O)[O-])c2)CC1 | i
CCN(CC)c1ccc(/C=C/C(=O)c2ccc(Br)cc2)cc1 | i
O=C(Nc1ccc2ccccc2c1)c1ccccc1O | i
C/C(=N/NS(=O)(=O)c1ccc(C)cc1)[C@H]1C[C@@H]1c1ccccc1 | i
Cc1nc(N2CCCCC2)c2c(C)c(C(=O)Nc3ccccc3C(F)(F)F)sc2n1 | 18µM*
N/C(=N\OC(=O)Cc1ccccc1)c1ccc([N+](=O)[O-])cc1 | 11µM*
COc1cc(CN2C[C@@H](CO)O[C@@H](n3cnc4c(NC5CCCC5)ncnc43)C2)cc(OC)c1OC | i
Cc1ccc2[nH]cc(S(=O)(=O)c3ccc(C)c(C)c3)c(=O)c2c1 | i
Cc1c(OCC(N)=O)ccc2c(-c3ccccc3)cc(=O)oc12 | i
Cn1c(=O)c2ccccc2n(Cc2ccccc2Cl)c1=O | i
N/C(=N\OC(=O)CCCOc1ccccc1)c1ccc([N+](=O)[O-])cc1 | i
O=C(Nc1ccc(Oc2cccnc2)cc1)c1ccccc1Cl | i
CCOc1cc2c(cc1OCC)C(c1ccc(C(=O)O)cc1)NCC2 (stereo not given) | i
Cn1c(/C(C#N)=C/c2ccccc2Br)nc2ccccc21 | i
Cc1cc(OCC(=O)N(Cc2sccc2C)C2CCS(=O)(=O)C2)ccc1Cl (stereo not given) | i
